Measurements as given in PubChem BioAssay (EPA / NIEHS).
Where “and” joins values, the source holds several entries; their conditions need not be identical. Equal entries are not always repeated. Results filed as inconclusive are left out. The source holds several records for some structures; these can differ, active in one and inactive in another. Calls of active or inactive are those of the source. How the source made its calls, unless noted: active means hit-call score of the fitted dose curve at least 0.9, where 1 is the maximum; inconclusive means response in the unintended direction; inactive means score below 0.9.

Columns and labels:
[1] = read-out: organic anion transporter (SLCO1B1), SLCO1B1 (gene 10599); assay: CLD_SLCO1B1_48hr: CellzDirect (CLD) Gene Expression Assay for organic anion transporter (SLCO1B1) at 48 hours (AID 2283707)
In short: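 Primary human hepatocytes from two donor preparations dosed daily for two days with multiple concentrations, 0.2% DMSO vehicle. SLCO1B1 mRNA at 48 h by quantitative nuclease protection assay, chemiluminescence; gain-of-signal fitted versus DMSO.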

[2] = read-out: glucuronosyltransferase (UGT1A1), UGT1A1 (gene 54658); assay: CLD_UGT1A1_48hr: CellzDirect (CLD) Gene Expression Assay for glucuronosyltransferase (UGT1A1) at 48 hours (AID 2283709);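 further: actives increase expression relative to DMSO so potency refers to induction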
In short: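 Human primary hepatocytes dosed daily for two days (0.2% DMSO vehicle), harvested at 48 h. UGT1A1 mRNA induction measured by quantitative nuclease protection assay with chemiluminescence; gain of signal versus DMSO; cytotoxicity flagged from morphology.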

[3] = read-out: HMG-CoA synthase (HMGCS2), HMGCS2 (gene 3158); assay: CLD_HMGCS2_48hr: CellzDirect (CLD) Gene Expression Assay for HMG-CoA synthase (HMGCS2) at 48 hours (AID 2283711)
In short: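 Primary human hepatocytes from two donors dosed daily for two days, 0.2% DMSO vehicle. HMGCS2 mRNA measured 48 h after dosing by quantitative nuclease protection assay with chemiluminescent read-out; induction fitted relative to DMSO, cytotoxicity flagged by microscopy.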

[4] = STM_H9_OrnithineISnorm_perc: Stemina devTOX quickPredict H9 human embryonic stem cell (hESC)-based Assay for Ornithine (ORN) Metabolite Biomarker, Normalized (AID 2283712; active means hit-call score of the fitted dose curve at least 0.9, where 1 is the maximum; inactive means score below 0.9;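 further: ornithine released into spent medium during last day measured by mass spectrometry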)
In short: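 Undifferentiated H9 hESCs exposed 72 h with daily media and compound renewal; final 24-h conditioned medium analysed by UPLC-HRMS. Ornithine peak area normalised to spiked C13 standard and to median 0.1% DMSO control; viability by CellTiter-Fluor.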

[5] = STM_H9_CystineISnorm_perc: Stemina devTOX quickPredict H9 human embryonic stem cell (hESC)-based Assay for Cystine (CYSS) Metabolite Biomarker, Normalized (AID 2283713; active means hit-call score of the fitted dose curve at least 0.9, where 1 is the maximum; inactive means score below 0.9)
In short: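 Undifferentiated H9 hESCs exposed 72 h, compound and media replaced every 24 h; final 24-h media analysed by UPLC-HRMS. Cystine normalized to C13 spike-in standard and median 0.1% DMSO control.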

[6] = STM_H9_OrnCyssISnorm_ratio: Stemina devTOX quickPredict H9 human embryonic stem cell (hESC)-based Assay for Ornithine (ORN):Cystine (CYSS) Ratio (AID 2283714)
In short: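 Undifferentiated H9 hESCs exposed 72 h, media and compound replaced every 24 h; final 24-h conditioned media deproteinized and analysed by UPLC-HRMS against C13 spike-ins. Value is the internal-standard-normalized ORN/CYSS ratio versus 0.1% DMSO.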

[7] = CEETOX_H295R_MTT_cell_viability: Viability Assessment in the CeeTox HT-H295R MTT Assay (AID 2283718; active means hit-call score of the fitted dose curve at least 0.9, where 1 is the maximum; inactive means score below 0.9)
In short: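 Human H295R adrenal cells, prestimulated 48 h with 10 uM forskolin, were exposed 48 h to chemicals in 0.1% DMSO. Viability was measured in the same wells by MTT (0.5 mg/ml, 4 h, 37 C), absorbance 570/650 nm, as percent of controls.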

[8] = Tanguay_ZF_120hpf_ActivityScore_legacy: (Legacy) Oregon State University Tanguay Lab 120 Hour Post-fertilization zebrafish Assay Score for Activity (AID 2283742);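 on AC50: dechorionated Tropical 5D wild-type zebrafish embryos held singly per well; static exposure from 6 hpf until 120 hpf at 28 °C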
In short: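 Dechorionated Tropical 5D embryos, one per well from 6 hpf, statically exposed to 120 hpf at 28 °C in 0.64% DMSO. Mortality and malformations scored binary by brightfield microscopy; activity score combines 18 endpoints, fitted positively versus DMSO.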

[9] = read-out: alkyl and aryl transferase (GSTA2), GSTA2 (gene 2939); assay: CLD_GSTA2_48hr: CellzDirect (CLD) Gene Expression Assay for alkyl and aryl transferase (GSTA2) at 48 hours (AID 2283708);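 further: active means mRNA induction above DMSO vehicle baseline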
In short: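 Primary human hepatocytes dosed daily for two days (0.2% DMSO vehicle), harvested at 48 h. GSTA2 mRNA induction measured by quantitative nuclease protection assay with chemiluminescent imaging, fitted for gain of signal relative to DMSO.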

[10] = read-out: sulfotransferase (SULT2A), SULT2A1 (gene 6822); assay: CLD_SULT2A_48hr: CellzDirect (CLD) Gene Expression Assay for sulfotransferase (SULT2A) at 48 hours (AID 2283710);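 further: hits raise SULT2A1 transcript above the 0.2% DMSO vehicle baseline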
In short: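 Primary human hepatocytes (two donor preparations) dosed daily for two days with chemicals at multiple concentrations, vehicle 0.2% DMSO; SULT2A1 mRNA induction at 48 h by quantitative nuclease protection assay, chemiluminescent read-out, fitted for gain of signal versus DMSO.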

[11] = ArunA_CellTiter_hNP: Viability Assessment in the ArunA Biomedical's Oris Neural Crest (hNC) Cell Migration Assay (AID 2283753)
In short: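 H9-derived hNP1 neuroprogenitors, 60,000/well on Matrigel, cultured 16 h, then 72 h chemical exposure in test medium. Cell titer via CellTiter Aqueous One; positive-direction fit vs DMSO.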

[12] = ArunA_Migration_hNP: ArunA Biomedical's Oris Neuroprogenitor (hNP) Cell Migration Assay (AID 2283754)
In short: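 Human H9-derived hNP1 neuroprogenitors on Matrigel with LIF/bFGF, plated around seeding stoppers for 16 h at 37C; stoppers removed at start of 72 h chemical exposure. Calcein-AM staining, fluorescence 494/517 nm in detection zone; loss-of-signal vs DMSO; cytochalasin D control.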

[13] = ArunA_Migration_hNC: ArunA Biomedical's Oris Neural Crest (hNC) Cell Migration Assay (AID 2283755)
In short: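 Human H9-derived neural crest stem cells, 60,000/well on Matrigel, 16 h at 37C, then 72 h chemical exposure after seeding-stopper removal. Migration into detection zone read as calcein-AM fluorescence (ex494/em517), relative to DMSO.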

[14] = ArunA_NOG_NucleusCount: ArunA Biomedical's Neurite Outgrowth (NOG) Assay for Nucleus Count (AID 2283756)
In short: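 Human H9-derived differentiated neurons were exposed for 48 h right after seeding. Hoechst-stained nuclei gated by size and intensity were counted by automated high-content imaging as viable neurons. Loss of signal vs DMSO.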

[15] = ArunA_NOG_NeuriteLength: ArunA Biomedical's Neurite Outgrowth (NOG) Assay for Neurite Length (AID 2283757)
In short: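 Differentiated human H9-derived neurons were exposed for 48 h from seeding, then stained with Hoechst and βIII-tubulin. Automated high-content imaging gave total neurite length per valid neuron, counting processes >10 um. Loss of signal was scored versus DMSO.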

[16] = ArunA_NOG_NeuritesPerNeuron: ArunA Biomedical's Neurite Outgrowth (NOG) Assay for Neurites Per Neuron (AID 2283758)
In short: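 Differentiated human H9-derived neurons exposed to chemicals for 48 h from seeding, then stained with Hoechst and βIII-tubulin/DyLight 488. Automated imaging counted neurites (processes >10 um) per valid neuron; loss of signal versus DMSO scored.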

[17] = ArunA_NOG_BranchPointsPerNeurite: ArunA Biomedical's Neurite Outgrowth (NOG) Assay for Branch Points Per Neurite (AID 2283759)
In short: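 Automated image analysis traced neurites (processes >10 um) from valid cell bodies after Hoechst and βIII-tubulin staining. hNN cells from H9 embryonic stem cells, 48 h exposure. Fitted bidirectionally against DMSO.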

[18] = biological target: Luciferin 4-monooxygenase (Photinus pyralis) (UniProt P08659); assay: CCTE_Simmons_QuantiLum_inhib_2: CCTE's Firefly Luciferase Inhibition Assay, Simmons Lab (AID 2283767);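 further: potency for inhibitors that lower luciferase luminescence relative to DMSO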
Chain of Luciferin 4-monooxygenase (Photinus pyralis) (P08659 whole entry, looked up): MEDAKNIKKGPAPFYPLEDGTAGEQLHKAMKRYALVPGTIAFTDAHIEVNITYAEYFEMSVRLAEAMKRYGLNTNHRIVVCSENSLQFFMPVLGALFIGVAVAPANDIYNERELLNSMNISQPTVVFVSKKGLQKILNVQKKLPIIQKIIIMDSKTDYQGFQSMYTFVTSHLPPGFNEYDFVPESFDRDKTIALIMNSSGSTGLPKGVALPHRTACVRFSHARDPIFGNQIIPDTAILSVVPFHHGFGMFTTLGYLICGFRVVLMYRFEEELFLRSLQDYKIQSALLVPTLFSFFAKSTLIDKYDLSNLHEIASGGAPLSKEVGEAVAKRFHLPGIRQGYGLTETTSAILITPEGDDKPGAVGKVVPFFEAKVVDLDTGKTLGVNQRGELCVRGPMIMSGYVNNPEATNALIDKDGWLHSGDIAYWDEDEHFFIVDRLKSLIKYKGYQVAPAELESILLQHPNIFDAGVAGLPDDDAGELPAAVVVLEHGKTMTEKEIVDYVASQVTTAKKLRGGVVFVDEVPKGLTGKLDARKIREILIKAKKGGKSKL
In short: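 Cell-free recombinant firefly luciferase (5 ng/well) in 200mM potassium phosphate with 1 mg/ml BSA, 30 min at 37C with 8 concentrations from 5 nM to 87.5 uM [final], 0.5% DMSO. Luminescence read after D-luciferin (150uM)/dATP (147uM) reagent injection, pH 7.8; triplicates.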

[19] = ArunA_CellTiter_hNC: Viability Assessment in the ArunA Biomedical's Oris Neural Crest (hNC) Cell Migration Assay (AID 2283752)
In short: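 Human H9-derived neural crest cells plated on Matrigel (60,000/well) with LIF and bFGF, incubated 16 h, then exposed 72 h to chemical in test medium. Viability measured with CellTiter Aqueous One reagent; loss of signal versus DMSO.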

[20] = tested on: Thyroperoxidase (TPO), gene 445522; assay: CCTE_Simmons_GUA_TPO: CCTE's Guaiacol Assay for Thyroperoxidase (TPO) Inhibition, Simmons Lab (AID 2283750)
In short: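 Porcine thyroid microsomes (25 ug) in 200mM potassium phosphate, preincubated 30 s at 37C with compound (8 concentrations, 5 nM–87.5 uM) and 35mM guaiacol; 1mM H2O2 starts reaction. Absorbance change at 450nm over first 80 s; loss of signal versus DMSO, three replicates.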

Measured: AC50

CN(C)C(=O)Nc1cccc(C(F)(F)F)c1
inactive: [1] | [2] | [3] | [4] | [5] | [6] | [7] | [8]

CN(C)[C@@H]1C(=O)C(C(N)=O)=C(O)[C@@]2(O)C(=O)C3=C(O)c4c(O)cccc4[C@@](C)(O)[C@H]3[C@H](O)[C@@H]12
active: [3] 0.164 µM | [4] 50 µM | [5] 11.6 µM | [11] 4.16 µM | [12] 50 µM | [13] 50 µM | [14] 44.7 µM | [15] 78.6 µM | [16] 83.4 µM | [17] 89.6 µM | [18] 714 nM and 72.3 µM
inactive: [1] | [9] | [10] | [4] | [5] | [6] | [7] | [8]

COc1cc(OC)nc(Sc2cccc(Cl)c2C(=O)O)n1
inactive: [1] | [3] | [8]

O=C(O)c1cc(Oc2ccc(C(F)(F)F)cc2Cl)ccc1[N+](=O)[O-]
active: [3] 0.026 µM
inactive: [1] | [2] | [7] | [8]

COc1cccc(C(=O)NN(C(=O)c2cc(C)cc(C)c2)C(C)(C)C)c1C
inactive: [1] | [7] | [8]

CCCCN(CC)c1c([N+](=O)[O-])cc(C(F)(F)F)cc1[N+](=O)[O-]
inactive: [1] | [9] | [3] | [7] | [8]

FC(F)C(F)(F)OCC(Cn1cncn1)c1ccc(Cl)cc1Cl (configuration not stated)
inactive: [9] | [4] | [5] | [7]
active: [8] 0.00154 µM

O=[N+]([O-])c1cc(C(F)(F)F)c(Cl)c([N+](=O)[O-])c1Nc1ncc(C(F)(F)F)cc1Cl
inactive: [9] | [19] | [11] | [13] | [14]
active: [4] 15.5 µM | [5] 16.4 µM | [6] 15.2 µM | [8] 45.7 µM

COP(=O)(NC(C)=O)SC (configuration not stated)
active: [18] 37.5 µM
inactive: [1] | [10] | [3] | [7] | [8] | [20]

CN1COCN(Cc2cnc(Cl)s2)C1=N[N+](=O)[O-]
inactive: [1] | [9] | [3] | [8]

C[N+]1(C)CCCCC1
inactive: [1] | [9] | [3] | [4] | [5] | [8]

Cc1ccn2nc(S(=O)(=O)Nc3c(F)cccc3F)nc2n1
inactive: [1] | [2] | [10] | [3] | [4] | [5] | [7] | [8]
